Laboratory results taken from PubChem BioAssay (NCATS).
Where “and” joins values, the source holds several entries; their conditions need not be identical. Equal values may be shown once. Results filed as inconclusive are left out. Calls of active or inactive are those of the source. Unless noted, calls come from the whole dose curve; as a rule, active = well fitted curve in the direction sought with a large enough effect; inconclusive = small, poorly fitted or top-dose-only effect, or another doubt; inactive = no such curve, though single readings can be large; an effect the other way counts as inactive or inconclusive.

Columns and labels:
[1] = AP1 Signaling Pathway (AID 357; active = well fitted curve in either direction with a large enough effect, not every such curve was filed as active;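 note: ME-180 reporter cells stimulated with EGF at its EC50 level; % is set by controls: 0 for no effect and ±100 for the full control effect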)
Outline: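 First, ME-180 AP-1-bla cells were cultured overnight at 37 °C in low-serum Opti-MEM. Next, titrated compounds with EC50 EGF were incubated 5 hours. Finally, CCF4 was added for 2.5 hours and the 460/530 nm ratio recorded.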

[2] = biological target: Cytochrome P450 1A2 (Homo sapiens) (UniProt P05177); assay: p450-cyp1a2 (AID 410; calls by dose curve;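 note: -100% = full effect of reference inhibitor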)
Outline: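 20nM CYP1A2, 100uM Luciferin-ME (=Km), 100mM KPO4; cpd 10 min RT; +NADPH regen, 60 min RT; stop/detect 20 min; luminescence. Normalized to furafylline 57 uM = full inhibition.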

[3] = NFAT Signaling Pathway (AID 444; active = well fitted curve in either direction with a large enough effect, not every such curve was filed as active;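 note: carbachol stimulus at about its EC50 of 1 µM final; % is set by controls: 0 for no effect and ±100 for the full control effect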); conditions: Jurkat NFAT-bla M1, carbachol, beta-lactamase ratio, 5 h; at 17.2 µM (top of the series)
Outline: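 Read-out: CCF4 FRET ratio (460 nm/530 nm) after 1 h RT dye loading, used for %activity and AC50 from titration series. Cells: Jurkat NFAT-β-lactamase/M1 line, treated with compound plus 1 uM carbachol for 5 h, 37 °C.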

[4] = Stat Signaling Pathway (AID 446; active = well fitted curve in either direction with a large enough effect, not every such curve was filed as active;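 note: ME-180 cervical cancer cells given 40 pM IL-6 alongside compound; SIE-controlled beta-lactamase reporter measured as 460/530 nm FRET emission ratio; % is set by controls: 0 for no effect and ±100 for the full control effect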)
Outline: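 FRET read-out (405 nm excitation, 460/530 nm emission) of a beta-lactamase reporter under a STAT-inducible element in ME-180 cervical carcinoma cells. Cells with compound receive 40 pM IL-6 for 5 h. Values are normalised to AC90 stimulation and AC90 JAK-inhibitor controls.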

[5] = biological target: Glucocorticoid receptor (Homo sapiens) (UniProt P04150); assay: GR-GFP Redistribution (AID 450;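 active = compounds whose dose series gives a full or clear partial fitted curve of increased nuclear translocation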; note: potency is the fitted concentration of half-maximal effect); conditions: U2OS GR-GFP nuclear translocation, laser cytometry, 2 h
[6] = biological target: Glucocorticoid receptor (Homo sapiens) (UniProt P04150); assay: GR-EFC Redistribution (AID 451; calls by dose curve; note: potency is the fitted concentration of half-maximal effect); conditions: CHO-K1 GR-EFC translocation, beta-gal luminescence, 2 h
Outline: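 Translocation of GR-ED fusion to nuclear EA restores b-gal, read by luminescence after 1 h room-temperature detection. Engineered CHO-K1 biosensor cells, 1,000/well, exposed 2 h at 37 C to titrations up to 46 uM final.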

[7] = biological target: Mitogen-activated protein kinase 10 (Mus musculus) (UniProt Q61831); assay: JNK3 AlphaScreen Assay (AID 530; active = well fitted curve in either direction with a large enough effect, not every such curve was filed as active;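 note: kinase came from lysate of stimulated human HepG2 cells; signal reports phosphorylation of biotinylated GST-cJun 1-79 at Ser73 with 10 µM ATP; % is set by controls: 0 for no effect and ±100 for the full control effect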)
Outline: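 Kinase buffer: 20 mM Tris-HCl pH 7.6, 10 mM MgCl2, 1 mM DTT, 0.1 mM Na3VO4, 0.01% Tween-20; ATP 10 uM. Substrate biotin-GST-cJun(1-79), enzyme from activated HepG2 lysates. Detection by Ser73 phospho-antibody AlphaScreen.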

[8] = biological target: 3',5'-cyclic-AMP phosphodiesterase 4B (Homo sapiens) (UniProt Q07343); assay: qHTS Assay for Inhibitors of PDE-IV (AID 607; active = well fitted activation curve with a large enough effect in the main read-out, with a control signal flat, not every such curve was filed as active; note: % of control where 0% means no effect)
Outline: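 Cell-based read-out of cAMP via a modified cyclic nucleotide-gated channel and membrane potential dye (535/590 nm) in HEK293 cells expressing PDE4 endogenously. Compounds tested up to 22.9 uM final; 100 uM RO 20-1724 reference.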

[9] = biological target: Cytochrome P450 2C9 (Homo sapiens) (UniProt P11712); assay: qHTS Assay for Inhibitors and Substrates of Cytochrome P450 2C9 (AID 883); note: % is set by controls: 0 for no effect and ±100 for the full control effect; nearly all actives have a fitted effect of over 60% in size
Outline: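 Inhibition of CYP2C9 is scored as loss of luminescence, with 57uM sulphaphenazole defining 100% inhibition. Substrate Luciferin-H is used at 100uM, equal to its KM; enzyme at 10nM in 25mM KPO4, 60 min at 37C with NADPH regeneration.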

[10] = biological target: Cytochrome P450 3A4 (Homo sapiens) (UniProt P08684); assay: qHTS Assay for Inhibitors and Substrates of Cytochrome P450 3A4 (AID 884); note: potency is the fitted concentration of half-maximal effect; nearly all actives have a fitted effect of over 50% in size
Outline: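 Luminescent readout of luciferin produced by CYP3A4 (20 nM) dealkylation of Luciferin-PPXE, 25 uM (its KM). NADPH-driven reaction ran 60 min at RT after 10 min compound preincubation; data scaled to 57 uM ketoconazole as 100% inhibition.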

[11] = biological target: Cytochrome P450 3A4 (Homo sapiens) (UniProt P08684); assay: qHTS Assay for Activators of Cytochrome P450 3A4 (AID 885); note: nearly all actives have a fitted effect of over 65% in size
Outline: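 Luminescent readout of luciferin formed from 25 uM Luciferin-PPXE (KM level) by 20 nM CYP3A4 in 200 mM KPO4, with 60 min NADPH-driven reaction at room temperature after 10 min compound exposure. Ketoconazole (57 uM) defined 100% inhibition.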

[12] = biological target: Cytochrome P450 2D6 (Homo sapiens) (UniProt P10635); assay: qHTS Assay for Inhibitors and Substrates of Cytochrome P450 2D6 (AID 891); note: potency is the fitted concentration of half-maximal effect; nearly all actives have a fitted effect of over 60% in size
Outline: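 Luminescent read-out of luciferin formed by 5 nM human CYP2D6 demethylating 30 uM Luciferin-ME EGE (Km level) over 60 min at room temperature after NADPH regeneration addition. Data normalized to full inhibition by 1.43 uM quinidine.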

[13] = qHTS Assay for Lipid Storage Modulators (AID 1519; calls by dose curve); conditions: Drosophila S3 cells, BODIPY lipid droplet/cell ratio, laser cytometry, cells loaded with oleic acid
Outline: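 Cells seeded at 5,000 per well were treated with compounds over a concentration series and loaded with oleic acid (400 uM, as added). Lipid droplet fluorescence (488 nm excitation, 500-530 nm channel) was read by laser-scanning cytometry and normalized to 20 uM Triacsin C.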

[14] = biological target: Ubiquitin carboxyl-terminal hydrolase 1 (Homo sapiens) (UniProt O94782); assay: Inhibitors of USP1/UAF1: Pilot qHTS (AID 504865);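 note: rhodamine fluorescence freed from ubiquitin-rhodamine substrate followed over time; top concentration of the series differs between compounds; % is set by controls: 0 for no effect and ±100 for the full control effect; nearly all actives have a fitted effect of over 35% in size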
Outline: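 Deubiquitinase activity followed as kinetic rhodamine fluorescence release from 150 nM Ub-Rho. 1 nM USP1/UAF1 with compound, after 15 min room-temperature preincubation, in HEPES pH 7.8 buffer containing TCEP, EDTA, BSA and Tween-20.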

[15] = biological target: DNA dC->dU-editing enzyme APOBEC-3G (Homo sapiens) (UniProt Q9HC16); assay: qHTS for inhibitors of Vif-A3G interactions: Validation (AID 588379); note: 0% is about no effect
Outline: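 Yellow fluorescence (Ex 488, Em 500-530) of Vif-coexpressing HeLa A3G-eYFP cells, scanned by Acumen cytometer, reports blocked A3G degradation. Cells plated at 700/well overnight at 37 deg C before compound addition, then a further overnight compound incubation at 37 deg C.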

[16] = qHTS for Inhibitors of the Functional Ribonucleoprotein Complex (vRNP) of Lassa (LASV) Arenavirus: LASV Primary Screen - GLuc reporter signal (AID 1347082; calls by dose curve; tested in HEK293 reporter line; note: % is set by controls: 0 for no effect and ±100 for the full control effect; nearly all actives have a fitted effect of over 60% in size)
[17] = qHTS for Inhibitors of the Functional Ribonucleoprotein Complex (vRNP) of Lassa (LASV) Arenavirus: Viability assay - alamar blue signal for LASV Primary Screen (AID 1347083; calls by dose curve; tested in HEK293 reporter line; note: % is set by controls: 0 for no effect and ±100 for the full control effect; nearly all actives have a fitted effect of over 80% in size)
[18] = qHTS for Inhibitors of the Functional Ribonucleoprotein Complex (vRNP) of Lymphocytic Choriomeningitis Arenaviruses (LCMV): Viability assay - alamar blue signal for LCMV Primary Screen (AID 1347085; calls by dose curve; tested in HEK293 reporter line; note: % is set by controls: 0 for no effect and ±100 for the full control effect; nearly all actives have a fitted effect of over 80% in size)
[19] = biological target: Nucleoprotein (Lymphocytic choriomeningitis virus (strain Armstrong)) (UniProt P09992); assay: qHTS for Inhibitors of the Functional Ribonucleoprotein Complex (vRNP) of Lymphocytic Choriomeningitis Arenaviruses (LCMV): LCMV Primary Screen - GLuc reporter signal (AID 1347086; calls by dose curve; note: % is set by controls: 0 for no effect and ±100 for the full control effect; nearly all actives have a fitted effect of over 70% in size)
[20] = system: Zika virus NS2B-NS3 protease; assay: Primary screen GU AMC qHTS for Zika virus inhibitors (AID 1347154);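 note: 0% = no-inhibitor control and -100% = no-enzyme control; nearly all actives have a fitted effect of over 70% in size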
Outline: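 Fluorogenic AMC-substrate cleavage by noncovalent NS2B-NS3 protease complex (25 nM, pH 8.0 Tris buffer with Tween 20) followed for 15 minutes at room temperature (~20% conversion). Percent inhibition from ex340/em450 signal change, fitted by 4-parameter Hill equation.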

[21] = system: Zika virus NS2B-NS3 protease (linked construct); assay: Primary screen NINDS Rhodamine qHTS for Zika virus inhibitors (AID 1347160); note: % is set by controls: 0 for no effect and ±100 for the full control effect; nearly all actives have a fitted effect of over 55% in size
Outline: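 Rhodamine110-peptide cleavage (1.5 µM substrate) by 25 nM linked NS2B-NS3 enzyme at pH 8.0 (Tris, Tween 20), after 15 min RT preincubation with compounds; 15-min fluorescence change normalized to controls and Hill-fitted.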

[22] = OV-KATE Cancer Cell Toxicity qHTS against the NCATS CANVASS Library (AID 1347345); note: % is set by controls: 0 for no effect and ±100 for the full control effect
Outline: (§1)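 1000 cells/well; 4 h settle; 11-pnt titration; 72 h, 37 degrees C, 5% CO2; CellTiter-Glo, 15min RT; luminescence read.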

[23] = HPAF-II Cancer Cell Toxicity qHTS against the NCATS CANVASS Library (AID 1347346); note: % is set by controls: 0 for no effect and ±100 for the full control effect; nearly all actives have a fitted effect of over 55% in size
Outline: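 1000 HPAF-II cells/well; 4 h pre-incubation; 11-pnt compound titration; 72 h, 37 degrees C/5% CO2; CellTiter-Glo, 15 min RT; luminescence read.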

[24] = UWB1.289 Cancer Cell Toxicity qHTS against the NCATS CANVASS Library (AID 1347347); note: % is set by controls: 0 for no effect and ±100 for the full control effect; nearly all actives have a fitted effect of over 60% in size
Outline: as §1

[25] = Panc-1005 Cancer Cell Toxicity qHTS against the NCATS CANVASS Library (AID 1347349)
Outline: as §1

[26] = SW1088 Cancer Cell Toxicity qHTS against the NCATS CANVASS Library (AID 1347350); note: nearly all actives have a fitted effect of over 75% in size
Outline: as §1

[27] = U-118MG Cancer Cell Toxicity qHTS against the NCATS CANVASS Library (AID 1347351); note: % is set by controls: 0 for no effect and ±100 for the full control effect
Outline: as §1

[28] = COV-362 Cancer Cell Toxicity qHTS against the NCATS CANVASS Library (AID 1347352); note: % is set by controls: 0 for no effect and ±100 for the full control effect
Outline: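 1000 cells/well, 4 h pre-incubation 37 °C/5% CO2; 11-pnt titration; 72 h; CellTiter-Glo 15 min RT, luminescence.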

[29] = A2780 Cisplatin Sensitive Ovarian Cancer Cell Toxicity qHTS against the NCATS CANVASS Library (AID 1347353); note: nearly all actives have a fitted effect of over 60% in size
Outline: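 750 cells/well, 4 h settle; 11-pt cpd titration; 72 h, 37 °C, 5% CO2; ATPLite 10 min RT; luminescence read.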

Cytochrome P450 3A4 (Homo sapiens), sequence (P08684 whole entry, looked up): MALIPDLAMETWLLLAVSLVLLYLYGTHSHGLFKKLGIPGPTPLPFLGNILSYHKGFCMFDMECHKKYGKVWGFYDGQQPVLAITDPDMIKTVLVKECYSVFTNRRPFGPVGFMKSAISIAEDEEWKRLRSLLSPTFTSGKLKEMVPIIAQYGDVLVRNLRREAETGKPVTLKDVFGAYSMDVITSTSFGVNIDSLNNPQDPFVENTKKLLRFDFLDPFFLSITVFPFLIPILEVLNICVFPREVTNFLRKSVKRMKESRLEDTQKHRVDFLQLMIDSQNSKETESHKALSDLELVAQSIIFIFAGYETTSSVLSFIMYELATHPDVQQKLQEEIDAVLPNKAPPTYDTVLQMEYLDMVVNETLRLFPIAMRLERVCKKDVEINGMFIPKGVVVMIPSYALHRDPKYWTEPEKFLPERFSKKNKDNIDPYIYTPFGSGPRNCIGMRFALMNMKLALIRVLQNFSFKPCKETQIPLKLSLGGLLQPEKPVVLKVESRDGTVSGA
Glucocorticoid receptor (Homo sapiens), sequence (P04150 whole entry, looked up, the tested form may be a part): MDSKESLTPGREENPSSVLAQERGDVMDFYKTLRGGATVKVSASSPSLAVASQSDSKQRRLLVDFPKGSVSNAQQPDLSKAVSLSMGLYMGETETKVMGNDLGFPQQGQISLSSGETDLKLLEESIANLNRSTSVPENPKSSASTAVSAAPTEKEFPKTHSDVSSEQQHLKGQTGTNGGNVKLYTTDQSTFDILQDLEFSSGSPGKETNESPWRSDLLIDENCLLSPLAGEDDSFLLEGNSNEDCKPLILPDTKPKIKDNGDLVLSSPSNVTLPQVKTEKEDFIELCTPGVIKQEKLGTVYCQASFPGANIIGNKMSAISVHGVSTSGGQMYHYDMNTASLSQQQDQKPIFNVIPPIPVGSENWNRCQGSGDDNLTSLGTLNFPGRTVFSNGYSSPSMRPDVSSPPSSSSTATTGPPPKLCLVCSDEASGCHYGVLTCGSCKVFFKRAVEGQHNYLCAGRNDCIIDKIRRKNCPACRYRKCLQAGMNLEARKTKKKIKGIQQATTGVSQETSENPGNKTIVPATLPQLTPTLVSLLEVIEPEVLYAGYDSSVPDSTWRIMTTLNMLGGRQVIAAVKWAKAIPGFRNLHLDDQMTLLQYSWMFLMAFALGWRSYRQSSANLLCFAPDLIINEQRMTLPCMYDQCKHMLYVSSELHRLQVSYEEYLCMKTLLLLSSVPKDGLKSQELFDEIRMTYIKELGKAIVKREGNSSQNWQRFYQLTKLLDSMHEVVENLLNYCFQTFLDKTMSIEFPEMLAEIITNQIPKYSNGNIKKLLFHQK
Cytochrome P450 2D6 (Homo sapiens), sequence (P10635 whole entry, looked up): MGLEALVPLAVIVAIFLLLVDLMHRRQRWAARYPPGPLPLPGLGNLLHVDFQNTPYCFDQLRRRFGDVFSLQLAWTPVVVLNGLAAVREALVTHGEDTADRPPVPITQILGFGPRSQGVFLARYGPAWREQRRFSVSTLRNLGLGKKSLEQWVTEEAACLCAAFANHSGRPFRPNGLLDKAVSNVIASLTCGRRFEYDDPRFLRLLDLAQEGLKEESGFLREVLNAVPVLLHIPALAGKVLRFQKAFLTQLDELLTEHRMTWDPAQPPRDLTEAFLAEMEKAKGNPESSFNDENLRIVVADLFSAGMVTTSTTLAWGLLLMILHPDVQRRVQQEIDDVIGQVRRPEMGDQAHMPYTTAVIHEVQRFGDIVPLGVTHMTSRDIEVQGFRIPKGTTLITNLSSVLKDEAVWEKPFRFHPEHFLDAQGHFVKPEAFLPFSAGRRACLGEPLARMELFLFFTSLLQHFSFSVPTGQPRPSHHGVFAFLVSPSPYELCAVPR
Cytochrome P450 1A2 (Homo sapiens), sequence (P05177 whole entry, looked up): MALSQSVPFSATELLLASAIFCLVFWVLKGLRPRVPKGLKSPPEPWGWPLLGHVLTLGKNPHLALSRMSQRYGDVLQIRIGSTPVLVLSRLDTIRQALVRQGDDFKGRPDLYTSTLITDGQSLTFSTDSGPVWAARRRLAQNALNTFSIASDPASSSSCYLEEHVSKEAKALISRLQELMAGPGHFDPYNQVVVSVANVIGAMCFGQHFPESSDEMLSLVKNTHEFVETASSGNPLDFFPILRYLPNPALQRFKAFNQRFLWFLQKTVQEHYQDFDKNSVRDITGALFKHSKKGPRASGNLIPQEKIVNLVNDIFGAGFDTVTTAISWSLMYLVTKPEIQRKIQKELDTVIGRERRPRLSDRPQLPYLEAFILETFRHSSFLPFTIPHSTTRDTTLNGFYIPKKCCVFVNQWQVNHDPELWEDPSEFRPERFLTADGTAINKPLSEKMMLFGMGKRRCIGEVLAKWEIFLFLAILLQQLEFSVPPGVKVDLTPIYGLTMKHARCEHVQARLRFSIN
Nucleoprotein (Lymphocytic choriomeningitis virus (strain Armstrong)), sequence (P09992 whole entry, looked up): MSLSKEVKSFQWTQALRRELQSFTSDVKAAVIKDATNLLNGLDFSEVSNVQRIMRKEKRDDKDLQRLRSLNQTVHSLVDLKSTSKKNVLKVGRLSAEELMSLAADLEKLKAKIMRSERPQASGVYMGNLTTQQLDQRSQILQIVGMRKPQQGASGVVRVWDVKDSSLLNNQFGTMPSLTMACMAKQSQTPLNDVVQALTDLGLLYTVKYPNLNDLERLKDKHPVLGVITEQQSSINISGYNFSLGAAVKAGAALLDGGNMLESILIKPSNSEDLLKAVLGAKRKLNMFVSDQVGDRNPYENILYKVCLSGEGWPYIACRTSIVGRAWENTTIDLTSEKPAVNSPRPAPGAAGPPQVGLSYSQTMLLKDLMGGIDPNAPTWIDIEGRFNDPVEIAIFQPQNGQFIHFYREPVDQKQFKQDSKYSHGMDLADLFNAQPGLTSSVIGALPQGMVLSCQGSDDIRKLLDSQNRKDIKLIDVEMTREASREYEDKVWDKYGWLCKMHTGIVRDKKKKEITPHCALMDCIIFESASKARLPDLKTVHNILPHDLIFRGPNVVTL
Ubiquitin carboxyl-terminal hydrolase 1 (Homo sapiens), sequence (O94782 whole entry, looked up): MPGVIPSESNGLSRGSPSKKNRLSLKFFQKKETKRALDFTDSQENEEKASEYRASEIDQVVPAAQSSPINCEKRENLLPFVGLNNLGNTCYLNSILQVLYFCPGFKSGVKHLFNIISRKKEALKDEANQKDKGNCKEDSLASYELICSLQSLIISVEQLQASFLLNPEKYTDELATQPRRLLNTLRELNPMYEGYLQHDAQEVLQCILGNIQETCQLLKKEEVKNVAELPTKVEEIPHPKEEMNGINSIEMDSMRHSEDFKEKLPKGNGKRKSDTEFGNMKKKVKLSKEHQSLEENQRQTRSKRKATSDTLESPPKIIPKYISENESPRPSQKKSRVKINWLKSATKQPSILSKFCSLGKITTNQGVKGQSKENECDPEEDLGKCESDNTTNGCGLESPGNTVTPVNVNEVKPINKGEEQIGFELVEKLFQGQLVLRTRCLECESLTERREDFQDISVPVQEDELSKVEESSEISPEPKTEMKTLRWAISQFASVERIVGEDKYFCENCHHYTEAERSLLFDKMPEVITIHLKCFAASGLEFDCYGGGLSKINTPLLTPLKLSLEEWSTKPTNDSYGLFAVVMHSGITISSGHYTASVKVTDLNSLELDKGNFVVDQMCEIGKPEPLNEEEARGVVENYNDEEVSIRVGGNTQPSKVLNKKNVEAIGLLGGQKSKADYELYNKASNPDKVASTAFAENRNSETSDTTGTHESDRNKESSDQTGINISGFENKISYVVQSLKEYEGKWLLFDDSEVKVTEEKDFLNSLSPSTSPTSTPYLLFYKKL
3',5'-cyclic-AMP phosphodiesterase 4B (Homo sapiens), sequence (Q07343 whole entry, looked up): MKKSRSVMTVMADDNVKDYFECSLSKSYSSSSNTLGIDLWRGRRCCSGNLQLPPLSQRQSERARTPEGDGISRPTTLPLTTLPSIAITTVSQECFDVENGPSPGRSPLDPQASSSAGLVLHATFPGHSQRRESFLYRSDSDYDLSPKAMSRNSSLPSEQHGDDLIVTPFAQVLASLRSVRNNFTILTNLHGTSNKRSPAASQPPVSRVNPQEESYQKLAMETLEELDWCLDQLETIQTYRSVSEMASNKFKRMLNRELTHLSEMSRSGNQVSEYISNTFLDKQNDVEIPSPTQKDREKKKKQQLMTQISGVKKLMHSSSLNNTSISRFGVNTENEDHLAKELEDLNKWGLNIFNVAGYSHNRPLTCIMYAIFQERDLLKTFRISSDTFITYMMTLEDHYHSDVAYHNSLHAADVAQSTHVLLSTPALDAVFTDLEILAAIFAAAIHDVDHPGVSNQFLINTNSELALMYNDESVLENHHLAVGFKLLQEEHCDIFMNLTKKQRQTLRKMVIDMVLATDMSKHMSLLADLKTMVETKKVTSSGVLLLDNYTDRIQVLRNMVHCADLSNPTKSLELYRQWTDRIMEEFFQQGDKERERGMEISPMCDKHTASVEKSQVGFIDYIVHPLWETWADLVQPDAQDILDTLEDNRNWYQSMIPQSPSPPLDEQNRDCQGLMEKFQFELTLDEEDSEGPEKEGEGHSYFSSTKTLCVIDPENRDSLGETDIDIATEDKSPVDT
Cytochrome P450 2C9 (Homo sapiens), sequence (P11712 whole entry, looked up): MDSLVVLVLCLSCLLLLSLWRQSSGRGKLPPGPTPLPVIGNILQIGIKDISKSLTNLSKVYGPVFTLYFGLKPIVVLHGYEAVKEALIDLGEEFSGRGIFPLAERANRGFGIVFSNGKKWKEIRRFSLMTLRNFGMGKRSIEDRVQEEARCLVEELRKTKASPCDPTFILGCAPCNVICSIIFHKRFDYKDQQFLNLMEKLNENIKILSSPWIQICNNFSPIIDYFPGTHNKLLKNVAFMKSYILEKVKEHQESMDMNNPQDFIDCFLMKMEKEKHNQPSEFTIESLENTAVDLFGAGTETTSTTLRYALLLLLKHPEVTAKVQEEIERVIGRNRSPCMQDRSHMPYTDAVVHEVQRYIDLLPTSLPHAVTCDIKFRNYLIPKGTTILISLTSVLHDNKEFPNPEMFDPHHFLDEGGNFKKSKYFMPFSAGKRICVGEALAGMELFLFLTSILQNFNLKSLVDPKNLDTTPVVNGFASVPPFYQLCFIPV

CN(C)Cc1c[nH]c2ccccc12
-14%: max response ([13]; measured here: cell count channel max response) | max response ([13]; measured here: lipid channel max response)
active: Potency [10] 15.8 µM | Potency [12] 158 nM and 10 µM
inactive: outcome [1] | Potency [2] | activity change, negative = inhibition [3] 1.81% | outcome [4] | Potency [5] > 20.6 µM and > 46 µM | Potency [6] > 20.6 µM and > 46 µM | outcome [7] | Potency [8] | Potency [9] | Potency [11] | activity change, negative = inhibition ([13]; at 25.7 µM (top of the series)) -1.33% | Potency [14] | Potency [15] | Potency [16] | Potency [17] | Potency [18] | Potency [19] | Potency [20] | Potency [21] | Potency [22] | Potency [23] | Potency [24] | Potency [25] | Potency [26] | Potency [27] | Potency [28] | Potency [29]
